Inconclusive results are not listed. Values without a mark were called inactive. Calls follow the shape of the dose curve; as a rule, active = well fitted cell-killing curve with a large enough effect in the repeat runs; inconclusive = weak or mixed curves, or effect the other way; inactive = flat fitted curve, though single readings scatter.
Assay: qHTS assay to identify small molecule antagonists of the retinoid acid receptor (RAR) signaling pathway - cell viability counter screen (AID 1159551); also: nearly all actives have a fitted effect of over 35% in size
Conditions: C3RL4 cells viability, ATP luminescence (CellTiter-Glo), 6 h; series mostly up to 92.4 µM; activity change, negative = cytotoxicity: at the top concentration
Excerpt: U.S. Tox21 Program National Center for Advancing Translational Sciences [NCATS] NIH Chemical Genomics Center [NCGC] U.S. Environmental Protection Agency [EPA] National Institutes of Environmental Health Sciences [NIEHS] National Toxicology Program [NTP] U.S. Food and Drug Administration [FDA] Tox21 Assay Overview: All-trans Retinoic acid (atRA) is the potent natural metabolite of retinol and plays an important role in normal embryonic development and maintenance of cellular phenotype in adult animals. atRA is the activating ligand for the retinoic acid receptors (RARs) which form heterodimers with retinoid X receptors (RXRs) on the retinoic acid response element (RARE). Through activation of the RAR/RXRs nuclear receptors, atRA regulates the transcription of a large number of protein-coding genes and regulatory RNAs. Intracellular levels of atRA are controlled by the retinol signaling pathway (RSP) that regulates the biosynthesis and catabolism of atRA to maintain physiological levels. Chemicals that interfere with the RSP can cause abnormal intracellular levels of atRA and therefore are potential developmental toxicants. To assess compounds for the potential adverse effect on embryonic development through interfering with retinol signaling, a cell-based RARE luciferase reporter gene assay was used. C3RL4 cell line (OARSA/CFSAN/FDA, Laurel, MD) was used to screen Tox21 10K compound library for identifying inhibitors of the RSP. Also cytotoxicity was assessed by determining the viability of cells based on the quantitation of ATP.
Tox21 Assay Protocol Summary: C3RL4 cells were seeded at 1,000/well in 4 uL of assay medium into white solid 1,536-well tissue culture plates (Greiner Bio-One North America Inc. Monroe, NC) using a Multidrop Combi (Thermo Scientific, Waltham, MA) dispenser. After incubation at 37 C and 5% CO2 for an overnight, 23 nL of compounds dissolved in DMSO, positive control or DMSO only were transferred by a Pintool station (Kalypsys, San Diego, CA). One ul of 1 uM (final concentration) of Retinol was added right after the compound addition by using a Flying Reagent Dispenser (FRD) (Aurora Discovery, San Diego, CA). After 6 hr incubation at 37 C and 5% CO2, 5 uL of CellTiter-Glo reagent (Promega Corporation, Madison, WI) was added to each assay plate using an FRD. Luminescence was quantified on a ViewLux plate reader (PerkinElmer, Waltham, MA) after 30 min incubation at room temperature.
% is scaled to controls: 0 for no effect and ±100 for the full control effect.

| SMILES | activity change, negative = cytotoxicity |
| --- | --- |
| CCCCc1ccc(N)cc1 | -2.03% |
| CC(=O)CCc1ccc(O)cc1 | -0.253% |
| CCCCCOC(=O)Nc1nc(=O)n([C@@H]2O[C@H](C)[C@@H](O)[C@H]2O)cc1F | 3.72% [at 42.5 µM] |
| Nc1cc(C(Cl)=C(Cl)Cl)c(S(N)(=O)=O)cc1S(N)(=O)=O | 0.637% [at 42.5 µM] |
| COc1cc(CCC(C)=O)ccc1O | -0.095% |
| CCN1CCCC(OC(=O)C(c2ccccc2)c2ccccc2)C1 (stereo not given) | -3.92% [at 42.5 µM] |
| CSc1nc(NC2CC2)nc(NC(C)(C)C)n1 | -0.786% |
| Cc1nc(-c2ccc(OCC(C)C)c(C#N)c2)sc1C(=O)O | 7.43% [at 42.5 µM] |
| CCCCNc1ccccc1 | 0.442% |
| CCCOCC(C)OCC(C)O (stereo not given) | 0.851% |
| CCC(=O)/C=C/c1ccc(OC)cc1 | -0.243% |
| CC(C)CCOC(=O)CC(C)C | 0.247% |
| CO[Si](CCCNCCC[Si](OC)(OC)OC)(OC)OC | 3.58% |
| O=S(=O)(c1cccc2cnccc12)N1CCCNCC1 | 2.04% [at 42.5 µM] |
| NCCNC(=O)c1ccc(Cl)cn1 | -0.918% [at 42.5 µM] |
| CCCCCCCCCCCCCCCCCC(=O)OCCCCCCCCCCCCCC(C)C | 7.85% |
| COc1ccc(NC(C)=O)cc1 | 0.659% |
| COC(=O)[C@H]1[C@H]2C[C@@H]3c4[nH]c5cc(OC)ccc5c4CCN3C[C@H]2C[C@@H](OC(=O)COc2ccc(OC)cc2)[C@@H]1OC | -0.431% [at 42.5 µM] |
| CCN1CCN(c2cc3c(cc2F)c(=O)c(C(=O)O)cn3C2CC2)CC1 | 3.53% [at 42.5 µM] |
| CC(=O)O[C@H](CC(=O)[O-])C[N+](C)(C)C | 3.35% |

| SMILES | activity change, negative = cytotoxicity |
| --- | --- |
| C=C(C)C(=O)NCCCN(C)C | -0.795% |
| OCC(CO)(CO)COCC(CO)(CO)CO | 0.954% |
| NC(=O)CCCCC1CCSS1 (stereo not given) | 0.818% [at 42.5 µM] |
| C=C(C)C(=O)OCCC(C)OC(=O)C(=C)C (stereo not given) | 1.05% |
| C[N+](C)(C)CC[N+]1(C)Cc2c(Cl)c(Cl)c(Cl)c(Cl)c2C1 | 0.743% [at 42.5 µM] |
| CC1CCN(CCCC(=O)c2ccc(F)cc2)CC1 | 0.0158% [at 42.5 µM] |
| NCC[C@H](O)C(=O)N[C@@H]1C[C@H](N)[C@@H](O[C@H]2O[C@H](CN)[C@@H](O)[C@H](O)[C@H]2O)[C@H](O)[C@H]1O[C@H]1O[C@H](CO)[C@@H](O)[C@H](N)[C@H]1O | 2.52% [at 0.349 µM] |
| Cc1onc(-c2ccccc2)c1-c1ccc(S(N)(=O)=O)cc1 | 5.34% [at 42.5 µM] |
| CCC(=O)Nc1cccc(N)c1 | 3.67% |
| Cc1ccccc1C(=O)O | 2.14% |
| CC(CCO)CCCC(C)(C)O (stereo not given) | -2% |
| CCCCC1CCCCC(=O)O1 (stereo not given) | -1.07% |
| NS(=O)(=O)c1cc(C2(O)NC(=O)c3ccccc32)ccc1Cl (stereo not given) | 5.3% [at 42.5 µM] |
| CCO[Si](C)(OCC)OCC | 5.33% |
| OCc1ccccn1 | -0.691% [at 42.5 µM] |
| CCc1cc(S(=O)(=O)O)c2cc(C(C)C)cccc1-2 | -1.42% [at 42.5 µM] |
| C=CCOc1nc(OCC=C)nc(OCC=C)n1 | 1.91% |
| O=C(O)/C=C/c1ccc(Cn2ccnc2)cc1 | -4.81% [at 42.5 µM] |
| CCC(C)OC(=O)N1CCCCC1CCO (stereo not given) | 4.08% |
| COc1cc(O)cc(O)c1 | 5.61% [at 42.5 µM] |

— PubChem BioAssay (Tox21)
